Hits are enriched below; roughly 4.6% of the tested compounds scored in any of these assays.
D1 PAM – enhances dopamine response at the human D1 receptor; P21728; HEK293 TREx D1 cells, calcium flux, dopamine EC20 potentiation; potentiation, % at 10 µM; 360,000 compounds, 0.036% hits; AID 504651; in the data active = potentiation above about 30%
D1 ag – agonists of human D1 dopamine receptor | P21728 | activation, % at 2 µM | HEK293 T-REx D1 cells, calcium flux, agonist mode | AID 504660 | 360,000 compounds, 1% hits
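Inducible HEK293 T-REx D1 cells, force-coupled to calcium signalling, were plated at 4000 cells/well with tetracycline and held overnight at 30 C. After no-wash calcium dye loading, compound-evoked calcium rise over 180 s flagged agonists.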
TRHR ag – activates the human TRH receptor | activation, % at 2 µM | 360,000 compounds, 0.18% hits | TRHR cells, calcium flux fluo-8, FDSS agonist mode | AID 493084 | P34981
Target sequence (P34981 whole entry, looked up): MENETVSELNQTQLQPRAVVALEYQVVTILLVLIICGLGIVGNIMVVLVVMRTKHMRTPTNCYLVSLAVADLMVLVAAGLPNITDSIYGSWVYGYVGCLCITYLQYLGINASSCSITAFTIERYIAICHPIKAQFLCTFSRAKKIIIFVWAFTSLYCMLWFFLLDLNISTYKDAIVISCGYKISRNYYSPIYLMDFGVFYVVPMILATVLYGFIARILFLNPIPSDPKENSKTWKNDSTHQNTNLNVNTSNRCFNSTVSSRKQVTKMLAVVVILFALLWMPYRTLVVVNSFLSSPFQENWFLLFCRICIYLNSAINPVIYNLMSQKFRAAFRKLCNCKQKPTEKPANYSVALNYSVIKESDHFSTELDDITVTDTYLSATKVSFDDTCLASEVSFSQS
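TRHR-expressing cells, plated overnight in medium with 10% serum, were loaded with fluo-8 calcium dye at room temperature. After a 10 s baseline, library compound was pin-added and calcium release was recorded kinetically (ex 480/em 530) as agonist response.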
TRHR PAM – allosteric enhancers of human TRH receptor | TRHR cells, fluo-8 calcium fluorescence, EC20 TRH enhancement | 360,000 compounds, 0.66% hits | enhancement, % at 2 µM; in the data active = enhancement above about 30%
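Enhancer read-out: after compound pinning and an initial kinetic agonist-mode read, an EC20 of TRH (10 nM final) was injected and fluo-8 calcium signal (Ex 480/Em 530) followed at 1 s/cycle for 100 cycles in TRHR-expressing cells.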
D1 antagonist – antagonists of human D1 dopamine receptor; AID 504652; activity change, negative = inhibition, % at 10 µM; P21728; 360,000 compounds, 3.2% hits; HEK293 TREx D1 cells, calcium flux, dopamine EC80; active compounds read low; in the data active = activity change below about -30%
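Compound effects on dopamine-evoked calcium signalling were measured in tetracycline-induced HEK293 Trex D1 cells. Dopamine at EC80 followed a 180 s compound pre-read, and fluorescence was tracked kinetically for 180 s more.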
Large screens that a line does not name were inactive; ! = not active in a repeat. Cut-off read from the data, not from the text of the source, unless noted: active = activation above about 30%; inactive = the rest.

CCOC(=O)Cn1c(=O)n(C2CCCCC2)c2nc(-c3cccc(C)c3)nc(C(N)=O)c21	D1 antagonist -86
CCN(CC)CCN(C(=O)c1ccco1)c1nc2c(C)c(C)ccc2s1	TRHR PAM 38
Cc1ccccc1NC(=O)N1CCC(C(=O)c2ccc(F)cc2)CC1	none
COc1ccc(-c2nonc2NC(=O)c2ccco2)cc1OC	D1 antagonist -37
Cc1cc(C(=O)NNc2c(Cl)cccc2Cl)no1	none
COc1ccc(C)cc1Nc1n[n+](C)c(-c2c3ccccc3cc3ccccc23)s1	none
C=CCOC(=O)C(C#N)c1nc2ccccc2nc1N1CCN(c2ccccc2OC)CC1 (stereo unspecified)	none
COc1ccccc1C(=O)Nc1ccccc1N1CCN(S(C)(=O)=O)CC1	D1 antagonist -37
Cc1nc2ccc(NC(=O)c3cc([N+](=O)[O-])cc([N+](=O)[O-])c3Cl)cc2s1	D1 antagonist -55
COc1ccc(C2C([N+](=O)[O-])=C(C)N(C)C(=O)N2C)cc1OC (stereo unspecified)	none
Cc1ccc(Nc2nnc(-c3ccc(C)c(S(=O)(=O)N4CCOCC4)c3)c3ccccc23)c(C)c1	D1 antagonist -45
CC(C)c1ccc(OCC(=O)Nc2ccncc2)cc1	D1 antagonist -34
CCOC(=O)Cn1c(=O)n(CC(=O)OCC)c2ccccc21	none
CCCn1c(NC(=O)c2cccc(C)c2C)nc2ccccc21	D1 antagonist -49
CC(C)NC(=S)Nc1ccc(Oc2ccccc2)cc1	D1 ag 30.1
CC(C)CN1CCC(=O)N(CCOc2ccccc2)CC1	none
CCOc1ccc(OCC)c(S(=O)(=O)N2CCOCC2)c1	TRHR PAM 33
CCCCCC(=O)Nc1nnn(CCC)n1	none
CC(CCOS(N)(=O)=O)c1ccccc1 (stereo unspecified)	none
C=CC[n+]1c(-c2ccc(C)cc2)csc1Nc1ccc(NC(C)=O)cc1	D1 antagonist -47
Cc1ccc(C)c2nc(Cl)c(C3NC(=O)c4ccccc4N3)cc12 (stereo unspecified)	none
Cc1cc(C)nc(Nc2n[nH]c(COc3ccc(Cl)cc3)n2)n1	D1 ag 34
COc1ccccc1NC(=O)NCCN1CCN(c2cccc(Cl)c2)CC1	D1 antagonist -39.8!
O=C(NCCCc1nc2ccccc2n1Cc1ccc(Cl)cc1)c1ccco1	D1 ag 80.7, D1 antagonist -31.4
COC(=O)c1c(SC)nc2ccccc2c1OCc1cc(C)ccc1C	D1 ag 30.8
COc1cc(NC(=O)c2cccs2)c(OC)cc1NC(=O)Nc1ccc(F)cc1	D1 antagonist -45.0
O=C(/C=C/c1cccc(O)c1)c1cccnc1	none
Cc1onc(-c2ccccc2)c1C(=O)Nc1nnc(C(C)C)s1	none
CCCOc1ccc(C(=O)Nc2sc3c(c2C(=O)OCC)CCCCC3)cc1	D1 antagonist -31
CCOC(=O)Cn1c(=N)n(CCOc2ccc(Br)cc2)c2ccccc21	D1 ag 50.6
O=C(COC(=O)c1ccccc1O)NCCCc1ccccc1	D1 antagonist -34.3
Cc1c(NC(=O)Nc2ccc(F)cc2)c(=O)n(-c2ccccc2)n1C	none
CCC(C)NCCOc1ccc(C(C)(C)c2ccccc2)cc1 (stereo unspecified)	D1 ag 72
Nc1c(C(=O)c2ccc3c(c2)OCO3)sc(Nc2ccccc2F)c1S(=O)(=O)c1ccccc1	none
Fc1ccc2[nH]c3c(NCc4ccccc4)ncnc3c2c1	D1 antagonist -40
CNc1nc(C)cc(C)c1S(=O)(=O)c1ccc(Cl)cc1	none
CCCCNC(=O)Cn1cnc2sc(C)c(S(=O)(=O)N3CCN(c4ncccn4)CC3)c2c1=O	none
COc1cccc(CC(=O)Nc2c(C(=O)N3CCN(c4ccccc4F)CC3)oc3ccccc23)c1	none
COCCCN1C(=O)C(O)=C(C(=O)c2ccco2)C1c1cccc(Br)c1 (stereo unspecified)	none
CCOC(=O)N1CCN(CCC(=O)c2ccc(Cl)cc2)CC1	none
COc1cccc(-n2c(=O)c3sccc3n(Cc3cc(=O)n4cc(Cl)ccc4n3)c2=O)c1	D1 antagonist -32
Fc1ccc(F)c(Nc2c3c(nc4ccc(Cl)cc24)CCC3)c1	TRHR PAM 43
CCN1CCN(c2ccc(S(=O)(=O)N3CCOCC3)cc2NC(=O)c2ccccc2SC)CC1	none
C/C(=N\NC(=O)c1c(C)nc2ccccn12)c1ccc(O)cc1O	TRHR PAM 40
CCCS(=O)(=O)N1CC(=O)N(c2cc(C)cc(C)c2)C(C)(C(=O)NC2CCCCCC2)C1 (stereo unspecified)	D1 antagonist -31.2
CCc1nnc(NC(=O)C2Cc3ccccc3CN2S(=O)(=O)c2cccs2)s1 (stereo unspecified)	TRHR PAM 32
COc1ccc(C(=O)NNC(=O)C(=O)NC2CCCCC2)cc1	D1 antagonist -46
Cc1ccccc1CSCC(=O)N/N=C/c1cccs1	D1 antagonist -41
O=C1NC(=S)/C(=C\c2ccc(-c3ccccc3Cl)o2)S1	none
Cc1ccc2c(CC(=O)N(Cc3ccc(Cl)cc3)Cc3ccco3)coc2c1	D1 ag 32.9
Cc1ccc(NC(=O)Nc2ccon2)cc1Cl	D1 antagonist -31
O=[N+]([O-])c1ccc(N2CCSCC2)cc1	D1 antagonist -38
Cc1cc(C(=O)Nc2ccccc2N2CCOCC2)c(C)o1	none
CCn1c(N2CCN(C(=O)NC3CCCCC3)CC2)nc2ccccc21	none
Cc1cc(F)ccc1S(=O)(=O)N1CCCOC1CNC(=O)C(=O)NCC(C)C (stereo unspecified)	none
Cc1ccc(C)c(NC(=O)CN2CCCN(Cc3cccc(Cl)c3)S2(=O)=O)c1	D1 antagonist -79
Cc1cc(C)c2c(=O)n(CC(=O)NC3CCCC3)sc2n1	none
